For some assays here: Results with a measured potency or affinity are listed apart. Active and inactive are the calls of the source. Unless noted, how the calls were made is not given here.
What was measured:
[1] = antimalarial activity against Dd2 strain (AID 2302;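 active means growth inhibition above 50% at the single 2 µM test dose, taken to imply half-maximal potency below 2 µM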;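 further: 0% = DMSO untreated growth and 100% = chloroquine plus artemisinin killed control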); details: P. falciparum Dd2 in RBCs, LDH growth readout, 72 h; at 2 µM; hits give high values
[2] = HepG2 cytotoxicity, primary screen, cytotoxicity control for P. falciparum antimalarial project, cell-based, ATP luminescence (AID 2303;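 active means inhibition above 50%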;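 further: 0% = DMSO wells and 100% = digitonin-killed cells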); details: HepG2 viability, 24-48 h, at 10 µM, hits give high values
[3] = target: L-lactate dehydrogenase (Plasmodium falciparum (isolate CDC / Honduras)) (UniProt Q27743); assay: PfLDH activity inhibition – cell lysate, 3D7 strain, counter-screen for P. falciparum growth inhibition project (AID 2304);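 further: 0% = vehicle and 100% = reference inhibitor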; details: P. falciparum 3D7 crude extract, LDH APAD/NBT absorbance; at 2 µM; hits give high values
[4] = inhibition of 3D7 malaria parasite growth – strain 3D7 (AID 2306);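 further: 0% = DMSO wells and 100% = chloroquine plus artemisinin control wells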; details: P. falciparum 3D7 erythrocytic growth, LDH absorbance, 72 h; at 2 µM; hits give high values
[5] = target: Calcium-dependent protein kinase 1 (Plasmodium falciparum (isolate 3D7)) (UniProt P62344); assay: PfCDPK1 kinase inhibitors, biochemical, TCAMS library (AID 1159585; cut-off not given, nearly all actives have IC50 up to about 0.98 µM;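 further: inhibitors leave more ATP so luminescence rises with inhibition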); details: recombinant PfCDPK1, Kinase-Glo ATP depletion luminescence
[6] = target: Plasmodium falciparum protein kinase 6 (PK6, PF3D7_1337100) (UniProt Q8IDW1); assay: PfPK6 kinase inhibitors, biochemical, TCAMS library (AID 1159586); details: recombinant PfPK6, Kinase-Glo ATP depletion luminescence
[7] = target: Protein kinase 7 (PK7), Plasmodium falciparum 3D7 (PF3D7_0213400) (UniProt Q7YTF7); assay: inhibition of Plasmodium PK7 catalytic activity – biochemical, TCAMS antimalarial set, Kinase-Glo luminescence (AID 1159587); details: recombinant PfPK7, Kinase-Glo ATP depletion luminescence
[8] = target: Calcium-dependent protein kinase 4 (Plasmodium falciparum (isolate 3D7)) (UniProt Q8IBS5); assay: PfCDPK4 kinase inhibitors, biochemical, TCAMS library (AID 1159588; cut-off not given, nearly all actives have IC50 up to about 0.91 µM); details: recombinant PfCDPK4, Kinase-Glo ATP depletion luminescence
Sequence of Calcium-dependent protein kinase 4 (Plasmodium falciparum (isolate 3D7)) (Q8IBS5 whole entry, looked up): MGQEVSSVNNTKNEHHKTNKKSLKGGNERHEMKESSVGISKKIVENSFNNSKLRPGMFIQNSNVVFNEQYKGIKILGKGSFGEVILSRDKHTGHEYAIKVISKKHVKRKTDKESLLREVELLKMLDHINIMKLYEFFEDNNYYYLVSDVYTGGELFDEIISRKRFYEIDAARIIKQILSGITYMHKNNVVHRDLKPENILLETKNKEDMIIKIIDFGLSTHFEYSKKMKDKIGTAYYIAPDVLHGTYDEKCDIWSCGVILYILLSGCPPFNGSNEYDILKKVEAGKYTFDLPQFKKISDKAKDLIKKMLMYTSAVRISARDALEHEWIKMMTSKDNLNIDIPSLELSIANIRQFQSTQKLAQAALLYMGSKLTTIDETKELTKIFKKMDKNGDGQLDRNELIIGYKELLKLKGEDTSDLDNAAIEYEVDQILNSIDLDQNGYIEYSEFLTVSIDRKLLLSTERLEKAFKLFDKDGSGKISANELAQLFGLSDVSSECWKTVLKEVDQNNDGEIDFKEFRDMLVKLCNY

Sequence of Plasmodium falciparum protein kinase 6 (PK6, PF3D7_1337100) (Q8IDW1 1-305): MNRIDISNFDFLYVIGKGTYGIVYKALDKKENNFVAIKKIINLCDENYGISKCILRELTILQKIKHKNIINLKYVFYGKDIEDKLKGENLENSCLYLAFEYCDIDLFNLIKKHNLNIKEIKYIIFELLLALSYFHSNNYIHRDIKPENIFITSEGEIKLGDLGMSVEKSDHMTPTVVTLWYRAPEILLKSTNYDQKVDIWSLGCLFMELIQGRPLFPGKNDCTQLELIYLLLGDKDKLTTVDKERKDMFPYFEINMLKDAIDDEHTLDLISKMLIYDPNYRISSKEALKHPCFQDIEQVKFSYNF
Sequence of Protein kinase 7 (PK7), Plasmodium falciparum 3D7 (PF3D7_0213400) (Q7YTF7 1-343): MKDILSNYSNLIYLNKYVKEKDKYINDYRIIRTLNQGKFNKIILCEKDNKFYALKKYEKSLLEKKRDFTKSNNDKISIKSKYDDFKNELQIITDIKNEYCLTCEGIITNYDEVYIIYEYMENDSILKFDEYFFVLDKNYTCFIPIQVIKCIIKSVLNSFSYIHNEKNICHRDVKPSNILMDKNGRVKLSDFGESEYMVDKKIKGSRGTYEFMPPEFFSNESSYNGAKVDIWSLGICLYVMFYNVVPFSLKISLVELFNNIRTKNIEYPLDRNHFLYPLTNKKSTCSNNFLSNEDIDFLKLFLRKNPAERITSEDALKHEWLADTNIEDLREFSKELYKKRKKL
Sequence of Calcium-dependent protein kinase 1 (Plasmodium falciparum (isolate 3D7)) (P62344 whole entry, looked up): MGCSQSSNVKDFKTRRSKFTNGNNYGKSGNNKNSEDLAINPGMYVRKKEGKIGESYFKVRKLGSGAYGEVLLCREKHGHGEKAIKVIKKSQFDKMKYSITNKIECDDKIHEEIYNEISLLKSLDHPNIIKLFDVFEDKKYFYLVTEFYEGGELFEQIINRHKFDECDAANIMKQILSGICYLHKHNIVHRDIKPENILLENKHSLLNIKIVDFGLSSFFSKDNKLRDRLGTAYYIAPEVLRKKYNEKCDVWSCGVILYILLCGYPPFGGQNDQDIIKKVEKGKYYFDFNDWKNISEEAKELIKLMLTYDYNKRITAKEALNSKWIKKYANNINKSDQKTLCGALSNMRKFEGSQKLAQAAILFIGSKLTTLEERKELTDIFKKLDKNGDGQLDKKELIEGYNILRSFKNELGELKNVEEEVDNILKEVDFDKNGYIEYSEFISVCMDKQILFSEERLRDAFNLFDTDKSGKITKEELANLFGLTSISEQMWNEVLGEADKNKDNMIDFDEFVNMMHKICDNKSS
Sequence of L-lactate dehydrogenase (Plasmodium falciparum (isolate CDC / Honduras)) (Q27743 whole entry, looked up): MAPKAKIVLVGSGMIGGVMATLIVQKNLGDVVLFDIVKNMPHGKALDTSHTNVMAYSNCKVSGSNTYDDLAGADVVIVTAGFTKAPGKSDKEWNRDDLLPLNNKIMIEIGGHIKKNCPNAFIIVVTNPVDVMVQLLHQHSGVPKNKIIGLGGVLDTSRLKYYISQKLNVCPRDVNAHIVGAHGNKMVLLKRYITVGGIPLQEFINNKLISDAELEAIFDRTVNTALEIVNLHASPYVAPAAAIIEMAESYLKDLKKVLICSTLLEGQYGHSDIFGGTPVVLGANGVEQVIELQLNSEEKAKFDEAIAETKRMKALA

CNc1ccc(CNCc2cccc(-c3ccc(-c4nc5c(C)cccc5[nH]4)s3)c2)cc1
inactive: inhibition [2] 23% | inhibition [3] -2% | outcome [5] | outcome [6] | outcome [7] | outcome [8]
active: growth inhibition [1] 88% | growth inhibition [4] 101%

CC(CCNc1c2ccccc2nc2ccccc12)N1CCN(C)CC1 (configuration not stated)
inactive: growth inhibition [1] -2% | inhibition [2] 25% | inhibition [3] 5% | outcome [5] | outcome [6] | outcome [7] | outcome [8]
active: growth inhibition [4] 101%

CC(C)(C)NCCN(Cc1ccc(-c2ccc(C(F)(F)F)cc2)cc1)C(=O)Cn1c(SCc2ccc(F)cc2)nc(=O)c2c1CCC2
active: growth inhibition [1] 84% | inhibition [2] 64% | growth inhibition [4] 97%
inactive: inhibition [3] 0% | outcome [5] | outcome [6] | outcome [7] | outcome [8]

O=C(NCCN1CCCC1)c1cccc(-c2ccc(-c3nc4ccc(C(F)(F)F)cc4[nH]3)cc2)c1
active: growth inhibition [1] 99% | growth inhibition [4] 101%
inactive: inhibition [2] 34% | inhibition [3] -3% | outcome [5] | outcome [6] | outcome [7] | outcome [8]

COc1ccc(Nc2nccc(-c3cccc(NC(=O)c4cc5cc(F)ccc5[nH]4)c3)n2)cc1
active: growth inhibition [4] 92%
inactive: growth inhibition [1] 37% | inhibition [2] 3% | inhibition [3] 5% | outcome [5] | outcome [6] | outcome [7] | outcome [8]

CCOC(=O)C(NC(=O)Cc1ccccc1)C(C)C (configuration not stated)
inactive: inhibition [2] 39% | inhibition [3] 4% | outcome [5] | outcome [6] | outcome [7] | outcome [8]
active: growth inhibition [1] 98% | growth inhibition [4] 96%

CC(C)C[C@H](NC(=O)c1ccc(OCCN2CCOCC2)cc1)C(=O)N[C@H](/C=N/N1CC(=O)NC1=O)CCc1ccccc1
active: growth inhibition [1] 67% | growth inhibition [4] 88%
inactive: inhibition [2] 10% | inhibition [3] 0% | outcome [5] | outcome [6] | outcome [7] | outcome [8]

CCOC(=O)c1ccc(NC(=O)Nc2ccc(-c3cccc(-c4nc5ccc(F)cc5[nH]4)c3)cc2)cc1
active: growth inhibition [1] 100% | inhibition [2] 98% | growth inhibition [4] 102%
inactive: inhibition [3] 2% | outcome [5] | outcome [6] | outcome [7] | outcome [8]

Cc1ccc(-c2cc(C(=O)Nc3ccc(S(=O)(=O)N4CCOCC4)cc3)[nH]n2)c(O)c1C
active: growth inhibition [4] 91%
inactive: growth inhibition [1] 45% | inhibition [2] 18% | inhibition [3] -5% | outcome [5] | outcome [6] | outcome [7] | outcome [8]

COc1ccccc1NC(=O)Nc1cccc(-c2ccc(-c3nc4c(C)cccc4[nH]3)s2)c1
inactive: growth inhibition [1] 46% | inhibition [2] 19% | inhibition [3] 3% | outcome [5] | outcome [6] | outcome [7] | outcome [8]
active: growth inhibition [4] 100%

Cc1ccc(NC(=O)Nc2ccccc2F)cc1-c1ccc(C(=O)Nc2ccncc2)cc1
inactive: inhibition [2] 36% | inhibition [3] 3% | outcome [5] | outcome [6] | outcome [7] | outcome [8]
active: growth inhibition [1] 54% | growth inhibition [4] 99%

COC(=O)c1ccc(CC(C)NCC(O)c2ccc(C(O)CNC(C)Cc3ccc(C(=O)OC)cc3)cc2)cc1 (configuration not stated)
active: growth inhibition [4] 88%
inactive: growth inhibition [1] 13% | inhibition [2] 24% | inhibition [3] 1% | outcome [5] | outcome [6] | outcome [7] | outcome [8]

Cc1cc2nc(-c3ccc(C(=O)NC4CCN(Cc5ccccc5)CC4)s3)[nH]c2cc1C
active: growth inhibition [1] 82% | growth inhibition [4] 99%
inactive: inhibition [2] 33% | inhibition [3] 1% | outcome [5] | outcome [6] | outcome [7] | outcome [8]

O=C(Nc1ccc(Br)cc1)N1CCC(n2c(-c3ccccc3)nc3cccnc32)CC1
inactive: inhibition [2] 36% | inhibition [3] 0% | outcome [5] | outcome [6] | outcome [7] | outcome [8]
active: growth inhibition [1] 86% | growth inhibition [4] 90%

COc1ccc2ncc(F)c(CCN3CC[C@H](NCc4cc(C#N)c5c(c4)OCCO5)[C@H](O)C3)c2c1
active: inhibition [2] 51% | growth inhibition [4] 96%
inactive: growth inhibition [1] 47% | inhibition [3] 2% | outcome [5] | outcome [6] | outcome [7] | outcome [8]

CCNc1cc(C(=O)N[C@@H](Cc2ccccc2)[C@H](O)CNCc2cc(OC)cc(OC)c2)cc(N2CCCS2(=O)=O)c1
inactive: inhibition [2] -4% | inhibition [3] -2% | outcome [5] | outcome [6] | outcome [7] | outcome [8]
active: growth inhibition [1] 86% | growth inhibition [4] 99%

CN(Cc1cc(C(F)(F)F)cc(C(F)(F)F)c1)C(=O)[C@H]1CNC[C@@H]1c1ccc(F)cc1
inactive: growth inhibition [1] 4% | inhibition [2] 1% | inhibition [3] -5% | outcome [5] | outcome [6] | outcome [7] | outcome [8]
active: growth inhibition [4] 92%

Cc1ccc(NC(=O)c2ccc3ncccc3c2)cc1OC1CCN(Cc2ccsc2)C1 (configuration not stated)
inactive: growth inhibition [1] 49% | inhibition [2] 5% | inhibition [3] -3% | outcome [5] | outcome [6] | outcome [7] | outcome [8]
active: growth inhibition [4] 88%

O=C(O[C@H]1CN[C@H](C#Cc2cc3ncnc(Nc4ccc5c(ccn5S(=O)(=O)c5cccs5)c4)c3s2)C1)N1CCOCC1
inactive: growth inhibition [1] 48% | inhibition [2] -4% | inhibition [3] -1% | outcome [5] | outcome [6] | outcome [7] | outcome [8]
active: growth inhibition [4] 85%

Source: PubChem BioAssay
